Data: PMC4336329 (PLoS ONE, 2015)
Among all 310,000 compounds or so, about 2,200 (0.71%) showed an effect of 50% or more. The effect is printed as a negative number. What follows is part of a selection rich in strong results, with near analogues and random picks from the rest.

target: human ether-à-go-go-related gene (hERG) potassium channel (human, UniProt Q12809); assay: primary screen, population patch clamp on CHO cells stably expressing hERG; higher = less effect of the substance
Sequence (Q12809 whole entry, looked up): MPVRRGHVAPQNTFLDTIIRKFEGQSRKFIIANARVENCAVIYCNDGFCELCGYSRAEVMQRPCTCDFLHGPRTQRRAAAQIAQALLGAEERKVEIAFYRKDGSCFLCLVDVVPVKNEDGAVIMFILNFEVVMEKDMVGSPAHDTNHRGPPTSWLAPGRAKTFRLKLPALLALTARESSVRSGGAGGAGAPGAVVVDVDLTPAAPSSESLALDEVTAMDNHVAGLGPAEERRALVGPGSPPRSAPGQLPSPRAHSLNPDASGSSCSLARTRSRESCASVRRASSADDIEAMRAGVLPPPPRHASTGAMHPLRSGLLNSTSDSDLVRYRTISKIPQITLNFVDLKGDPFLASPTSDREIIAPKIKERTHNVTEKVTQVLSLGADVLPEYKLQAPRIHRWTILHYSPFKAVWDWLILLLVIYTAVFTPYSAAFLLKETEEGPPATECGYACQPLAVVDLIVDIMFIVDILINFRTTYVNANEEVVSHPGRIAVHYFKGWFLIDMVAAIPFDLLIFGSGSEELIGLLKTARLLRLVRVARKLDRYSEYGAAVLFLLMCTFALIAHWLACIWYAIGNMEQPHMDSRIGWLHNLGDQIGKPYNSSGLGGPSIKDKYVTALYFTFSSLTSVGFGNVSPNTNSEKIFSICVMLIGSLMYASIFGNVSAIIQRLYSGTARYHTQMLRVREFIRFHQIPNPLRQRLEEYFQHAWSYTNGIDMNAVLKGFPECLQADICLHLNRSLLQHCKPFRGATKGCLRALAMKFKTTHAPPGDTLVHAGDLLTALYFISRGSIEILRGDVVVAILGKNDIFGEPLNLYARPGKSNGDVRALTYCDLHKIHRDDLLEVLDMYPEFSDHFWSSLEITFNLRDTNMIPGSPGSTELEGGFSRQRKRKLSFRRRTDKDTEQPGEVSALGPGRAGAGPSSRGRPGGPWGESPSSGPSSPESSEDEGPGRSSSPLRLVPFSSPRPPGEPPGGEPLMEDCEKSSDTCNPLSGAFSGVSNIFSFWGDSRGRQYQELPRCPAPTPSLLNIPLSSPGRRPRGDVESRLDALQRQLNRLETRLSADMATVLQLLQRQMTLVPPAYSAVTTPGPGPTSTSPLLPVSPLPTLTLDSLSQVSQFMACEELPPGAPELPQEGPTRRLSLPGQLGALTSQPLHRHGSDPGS

| Structure (SMILES) | hERG current change (%, negative = inhibition) at 1uM |
| --- | --- |
| CCCNc1cc(C)oc(=O)c1C(=O)CC | 18.4% |
| COc1ccc(C(=O)/C=C/c2cn(CN3CCN(C)CC3)c3ccccc23)cc1 | -3.29% |
| COc1ccc(Nc2nc(N)nc(CN3CCN(c4ccc(F)cc4)CC3)n2)cc1 | -19.3% |
| O=C(CSc1ccc2nnc(-c3ccncc3)n2n1)Nc1ccc2c(c1)OCO2 | 13.8% |
| COc1ccc(NC(=O)N2CCC(CO)(CC3CCCCO3)CC2)c(OC)c1 (centres unmarked) | 9.96% |
| CCOc1ccccc1C(=O)NC(C)c1ccc(-n2ccnc2)cc1 (centres unmarked) | -34.8% |
| CCN(CC)CCCN(C(=O)c1cccs1)c1nc(-c2ccc(OC)cc2)cs1 | -71.8% |
| CCOC(=O)C1(CCOc2ccccc2)CCN(Cc2cccc(-n3cccn3)c2)CC1 | -68.5% |
| CCc1nc(SCC(=O)c2ccc(Cl)s2)c2oc3ccccc3c2n1 | 9.25% |
| CCC(Cc1ccccc1)NS(=O)(=O)c1csc(C(N)=O)c1 (centres unmarked) | 22.5% |
| CCCCCCCNC(=O)C1(CC2CC(c3cccc(Br)c3)=NO2)CCN(C(=O)CCCCCBr)CC1 (centres unmarked) | -72% |
| CN(CC(=O)Nc1ccccc1Cl)C(=O)COC(=O)c1nc(Cl)c(Cl)c(Cl)c1Cl | 9.88% |
| CC(OC(=O)c1ccccc1NCCO)C(=O)Nc1ccc(S(=O)(=O)N2CCOCC2)cc1 (centres unmarked) | 11.6% |
| COC(=O)CCC(=O)N(C)CC1CCCN(CCc2cccc(C(F)(F)F)c2)C1 (centres unmarked) | -39.9% |
| Cc1ccc(Cn2c(SCC(C)C)nc3c2c(=O)[nH]c(=O)n3C)cc1 | 9.48% |
| O=C(Oc1cccc([N+](=O)[O-])c1)C1CCN(C(=O)c2ccc(F)cc2)CC1 | -3.31% |
| Cn1c(=O)[nH]c(=O)c2c1nc(CN1CCN(Cc3ccccc3)CC1)n2CC(N)=O | 6.48% |
| CCN(C(=O)CSc1nc(N)cc(N)n1)C1CCS(=O)(=O)C1 (centres unmarked) | 7.31% |
| Cc1occc1C(=O)N/N=C/c1ccc(N(C)C)cc1 | 15.7% |
| CC1(C)CC(=O)C(C2c3ccccc3S(=O)(=O)c3ccccc32)C(=O)C1 | 16.3% |
| Cc1cccc(-c2ncc(CN3CCN(C4CCCC4)C(CCO)C3)cn2)c1 (centres unmarked) | -15.1% |
| COc1ccc(CNS(=O)(=O)c2ccc3c(c2)CCN3C(=O)C2CC2)cc1 | 5.86% |

| Structure (SMILES) | hERG current change (%, negative = inhibition) at 1uM |
| --- | --- |
| CCCCC(=O)N1CCN(c2ccc(OC)cc2[N+](=O)[O-])CC1 | -54.5% |
| O=C(CSc1n[nH]c(-c2cccnc2)n1)Nc1ccccc1[N+](=O)[O-] | 11.9% |
| COc1ccccc1C(=O)Nc1ccnn1C1CCN(C(=O)C2CCOC2)CC1 (centres unmarked) | 4.19% |
| CNc1ccccc1C(=O)OCC(=O)c1ccc(F)cc1 | 7.17% |
| O=c1cc(CN2CCN(Cc3ccccc3)CC2)c2ccc(O)cc2o1 | -79.7% |
| Cc1occc1-c1nnc(SCC(=O)Nc2ccccc2)n1CCc1ccccc1 | -20.1% |
| CCN(Cc1ccncc1)C(=O)c1cc(COc2c(F)cccc2F)on1 | -8.09% |
| CCN1C(=O)C2(C(C(=O)c3ccc(C)o3)=C(O)C(=O)N2CCCN(C)C)c2ccccc21 (centres unmarked) | 14% |
| CCN1CCN(c2ccc([N+](=O)[O-])cc2C(=O)c2ccc(Cl)cc2)CC1 | -58.3% |
| O=C(CCNS(=O)(=O)c1ccc(Cl)cc1)N1CCN(Cc2ccccc2)CC1 | -16.1% |
| CCOc1ccccc1NC(=O)CSc1nnc(-c2ccco2)o1 | 8.2% |
| O=C1C=C(NCC2CCCO2)C2(CCCCC2)O1 (centres unmarked) | 15.6% |
| Cc1cc(S(=O)(=O)N2CCN(c3c(C)cccc3C)CC2)ccc1F | -0.574% |
| O=C(N1CCC(n2nc(-c3ccccc3)oc2=O)CC1)C1(c2ccc(Cl)cc2)CC1 | 7.63% |
| COc1ccc(O)c(C2(O)C(=O)c3ccccc3C2=O)c1 | 14.2% |
| CCN(CC)CC(=O)Nc1ccc(Cl)cc1C(=O)c1ccccc1 | 6.87% |
| COc1ccc(C(=O)NC2CC2)cc1OC1CCN(Cc2ccc(F)cc2)CC1 | -81.9% |
| Cc1cccc2c(N)c3c(nc12)N(C)CC3.O=C(O)C(=O)O | 7.57% |
| CCOc1ccc2[nH]c(O)c(NC(C)=O)c2c1 | 5.98% |
| Clc1ccc2c(c1)C(c1ccccc1Cl)=NCc1nnc(N3CCN(CCSc4ccccc4)CC3)n1-2.O.O=C(O)/C=C/C(=O)O | -10.8% |
| CN(C)c1ccc(/C=C(\NC(=O)c2ccccc2)C(=O)NCCN2CCOCC2)cc1 | 8% |
| CC1CCCN(CC(O)COc2ccc(Cl)cc2)C1.Cl (centres unmarked) | -32.2% |

| Structure (SMILES) | hERG current change (%, negative = inhibition) at 1uM |
| --- | --- |
| O=[N+]([O-])c1ccc(NC(=S)N/C(=N/CS(=O)(=O)c2ccccc2)c2ccccc2)cc1 | 11% |
| Cc1c(NC(=O)/C(C#N)=C/c2ccccc2)c(=O)n(-c2ccccc2)n1C | 8.78% |
| O=C(c1cccn2c(=O)c3ccccc3nc12)N1CCN(Cc2ccc3c(c2)OCO3)CC1 | -54.4% |
| CCS(=O)(=O)N1CCN(Cc2ccc([N+](=O)[O-])cc2)CC1.O=C(O)C(=O)O | 9.38% |
| C/C(=N\O)C(=O)NCCN(C)C | 13.6% |
| COc1ccc(NC(=O)N2CCC(Cc3ccccc3)CC2)cc1 | 6.74% |
| O=C(c1cccc([N+](=O)[O-])c1)N1CCN(C(=O)c2ccco2)CC1 | 0.101% |
| CC(C)c1ccc(-c2nc(N3CCCCCC3)nc3n[nH]c(N)c23)cc1 | 10.2% |
| CCC(C)N(C)C(=O)c1cc2ccccc2c(-c2ccccc2Cl)n1 (centres unmarked) | -5.29% |
| Cc1ccc(S(=O)(=O)N2CCN(C3CCN(Cc4ccccc4)CC3)CC2)cc1.O=C(O)C(=O)O | -75.3% |
| Cc1c(C(=O)N2CCC3(CC2)CC(=O)c2ccccc2O3)cccc1[N+](=O)[O-] | -83.9% |
| CCN(CC(=O)NCc1ccc(F)cc1)C(=O)Cc1ccc(OC)cc1 | -37.8% |
| O=C(O)/C=C/c1ccc2c(c1)OCCO2 | 6.97% |
| COc1ccc(S(=O)(=O)N2CCOCC2)cc1NC(=O)CCc1cc(OC)c(OC)c(OC)c1 | 2.32% |
| Cc1ccc(NCCC(=O)c2cccs2)cc1C | 5.33% |
| CC(C)Oc1ccc(CN2CCC(n3nccc3NC(=O)CCc3ccccc3)CC2)cc1 | -86.3% |
| O=C(NCC(c1ccco1)N1CCc2ccccc2C1)c1ccc([N+](=O)[O-])cc1 (centres unmarked) | -7.15% |
| CCn1c(/C=C/Nc2ccccc2)[n+](CC)c2ccc(C(=O)OCC(F)(F)F)cc21.[I-] | -90.5% |
| CCOC(=O)c1cnc2ccccc2c1NCCc1ccc(OC)c(OC)c1 | -72% |
| COc1ccccc1CNC(=O)CN1CCC(NC(=O)c2ccccc2F)CC1.Cl | 1.06% |
| COc1ccc(C2c3ccc4ccccc4c3Oc3ncn(CCO)c(=N)c32)cc1 (centres unmarked) | -61.7% |
| N/C(Cc1ccc([N+](=O)[O-])cc1)=N\OC(=O)c1ccc([N+](=O)[O-])cc1 | -56.7% |

| Structure (SMILES) | hERG current change (%, negative = inhibition) at 1uM |
| --- | --- |
| COC(=O)c1c(C)[nH]c(C(=O)C(C)OC(=O)C2CC2)c1C (centres unmarked) | 10% |
| CCN(CC)c1ccc(NC(=O)C2CCC(CNc3c(N4CCCC4)c(=O)c3=O)CC2)c(C)c1 (centres unmarked) | 13.6% |
| COc1cc(SC)ccc1C(=O)N1CCc2ccccc21 | 13.9% |
| O=C(CCS(=O)(=O)c1ccc(Br)cc1)Nc1ccccn1 | 15.2% |
| CCOC(=O)C1(CCc2ccccc2)CCN(Cc2ccco2)CC1 | -42.7% |
| N=c1c(S(=O)(=O)c2ccc(F)cc2)cc2c(=O)n3ccccc3nc2n1CC1CCCO1 (centres unmarked) | -2.33% |
| O=C(CN1CCN(S(=O)(=O)c2ccc(F)c(F)c2)CC1)Nc1ccccc1C(=O)NC1CC1 | -23.7% |
| CCOc1ccc(NC(=O)c2c3c(nc4ccccc24)CCC3)cc1 | 10.9% |
| CCOC(=O)N1CCN(CC(=O)Nc2ccc(OC)cc2)CC1 | 9.1% |
| O=C(c1ccc(-n2cccc2)cc1)N1CCOCC1 | 7.49% |
| O=C(C1COc2ccccc2O1)N1CCN(c2ccc(F)cc2)CC1 (centres unmarked) | -9.29% |
| CCN1CCN(CC2COc3ccccc3O2)CC1.Cl (centres unmarked) | 7.79% |
| COCCCn1c(=N)c(C(=O)NC2CCCCC2)cc2c(=O)n3ccccc3nc21 | -81.6% |
| CC(C)(C)NC(=O)C1Cc2ccccc2CN1S(=O)(=O)c1ccc(F)cc1 (centres unmarked) | 3.91% |
| CCCCNC(=O)CN(c1ccc(Cl)c(Cl)c1)S(C)(=O)=O | 7.06% |
| COC(=O)c1[nH]c2ccccc2c1NC(=O)CN1CCN(Cc2ccc3c(c2)OCO3)CC1 | -70.3% |
| CCc1ccc(-c2nc(CN3CCC(C(=O)NCc4ccco4)CC3)c(C)o2)cc1 | -51.1% |
| CS(=O)(=O)N1N=C(c2ccco2)CC1c1ccccc1Cl (centres unmarked) | 9.15% |
| O=C(CO/N=C/c1ccc(OC(F)F)cc1)NCc1ccc(F)cc1 | -52% |
| CCCCCCCCOC(=O)c1nc(Cl)c(Cl)c(N)c1Cl | -64.4% |
